This is part of a sample that, as a whole, favours compounds with a hit. Of some 79,000 tested, about 15% had one in any assay. Unmarked numbers belong to inactive results. Active and inactive are the calls of the source. Rule as the data show it: active = growth inhibition above about 70%; inactive = the rest.

Assay [1] in a line: NCI Yeast Anticancer Drug Screen. Data for the rad50 strain (AID 155).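 Also: 0% = growth of vehicle-only cultures of the same strain.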 The conditions noted are these: S. cerevisiae rad50 strain growth inhibition; at 50.0 µM; stronger effect = higher value. The method in brief: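 Readout: growth inhibition relative to vehicle-treated cultures. Compound exposure was carried out in a genetically defined yeast strain deficient in DNA damage repair.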
A short description of assay [2]: NCI Yeast Anticancer Drug Screen. Data for the mec2-1 strain (AID 157). The following applies: S. cerevisiae mec2-1 strain, at 50.0 µM, stronger effect = higher value. The method in brief:
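Compounds were applied to mec2-1 yeast cells. Their growth was then compared with that of vehicle-treated cultures to give growth inhibition.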

Assay [3] can be described thus: NCI Yeast Anticancer Drug Screen. Data for the sgs1 mgt1 strain (AID 161).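 Also: 0% = growth of cultures given vehicle only.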 The following applies: S. cerevisiae sgs1 mgt1 strain, at 50.0 µM, stronger effect = higher value. The method in brief:
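Percent growth inhibition was derived by comparing compound-exposed mutant yeast with vehicle-exposed cultures. The strain carries alterations in DNA damage repair.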

The nature of assay [4]: NCI Yeast Anticancer Drug Screen. Data for the cln2 rad14 strain (AID 165).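 Also: 0% = growth equal to vehicle treated cultures.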 The conditions noted are these: S. cerevisiae cln2 rad14 strain, at 50.0 µM, stronger effect = higher value. The essentials: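 Strain: cln2 rad14 yeast, altered in cell cycle control and DNA damage repair. Read-out: growth inhibition vs vehicle.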
Assay [5] is described as follows: NCI Yeast Anticancer Drug Screen. Data for the bub3 strain (AID 167). The following applies: S. cerevisiae bub3 mutant strain, at 50.0 µM, stronger effect = higher value. The essentials:
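Readout: yeast growth inhibition, expressed relative to vehicle-only wells. The test organism is a mutant strain from a panel with lesions in DNA repair or checkpoint genes.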

Assay [6] can be described thus: NCI Yeast Anticancer Drug Screen. Data for the mlh1 rad18 strain (AID 175). The following applies: S. cerevisiae mlh1 rad18 strain growth inhibition; at 50.0 µM; stronger effect = higher value. The method in brief: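 A repair-deficient yeast strain is exposed to test compound, and growth is scored relative to vehicle-treated controls.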

On to `CCC1OC(=O)C(C)C(OC2CC(C)(O)C(O)C(C)O2)C(C)C(O)C(C)(O)CC(C)C(=O)C(C)C(O)C1C` (configuration not stated), for which the growth inhibition in assay [1] was -14.4%; in assay [2], -22.6%; in assay [3], 0.5%; in assay [4], -5.4%; in assay [5], -21.2%; in assay [6], -5.15%.
In the case of `O=C(O)CN1CCN(CC(=O)O)CCN(CC(=O)O)CCN(CC(=O)O)CC1`, the growth inhibition was -7.95% in assay [1]; -0.55% in assay [2]; 2.9% in assay [3]; -17.6% in assay [4]; 20.4% in assay [5]; 21.6% in assay [6].
With `COc1ccccc1NC(=S)NCCO`, the growth inhibition was 7.25% in assay [1]; 8.7% in assay [2]; 17.6% in assay [3]; 0.8% in assay [4]; 21.1% in assay [5]; 13.6% in assay [6].
`C[N+](C)(Cn1nc(Cl)c2ccc([N+](=O)[O-])cc21)Cn1nc(Cl)c2ccc([N+](=O)[O-])cc21`: the growth inhibition in assay [1] was 43.6%; in assay [2] it was -5%; in assay [3], 18.8%; in assay [4] it was 28.1%; in assay [5] it was -0.25%; in assay [6] it was 27.9%.
Take `Nc1nc(Cl)nc2c1ncn2C1CCC(CO)O1` (configuration not stated): the growth inhibition in assay [1] is -21.2%; in assay [2] it was 1.35%; in assay [3], -7.9%; in assay [4], 5.5%; in assay [5] it was 4.15%; in assay [6], 16.1%.
As for `N#Cc1cc2c(n(C3OC(CO)C(O)C(O)C3O)c1=S)CCCCCC2` (configuration not stated), the growth inhibition is 31% in assay [1]; 19.5% in assay [2]; 17.8% in assay [3]; 10.4% in assay [4]; -3.55% in assay [5]; 37.1% in assay [6].
For the compound `COC(=O)C12C3C4C1C1C2C3C41C(=O)OC(C)(C)C` (configuration not stated), the growth inhibition was 18% in assay [1]; 1.35% in assay [2]; 9.2% in assay [3]; 4.5% in assay [4]; 23.9% in assay [5]; 15.2% in assay [6].
With `Nc1nc(CCC(=O)O)cs1`, the growth inhibition in assay [1] is -6.85%; in assay [2], -14.4%; in assay [3], 4.9%; in assay [4], -24.1%; in assay [5], -1.45%; in assay [6] it was -18.7%.
As to `COC(=O)/C(=N\NC(C)(C)C)C(C(=O)OC)C(=O)C(=O)Nc1cc(Cl)ccc1Cl` (configuration not stated), the growth inhibition in assay [1] was 6.7%; in assay [2], -0.25%; in assay [3] it was -1.65%; in assay [4] it was 1%; in assay [5] it was -24.6%; in assay [6], 8.55%.
In the case of `CCc1cc2c(oc3cc(C)ccc32)c(=O)n1C`, the growth inhibition in assay [1] was -12.4%; in assay [2] it was -7.7%; in assay [3], -13.8%; in assay [4], 13.5%; in assay [5], -14.2%; in assay [6], -8.75%.
Turning to `Cc1ccc2ccccc2c1[N+](=O)[O-]`, the growth inhibition in assay [1] is 43.5%; in assay [2] it was 5%; in assay [3], 37.3%; in assay [4] it was 17.1%; in assay [5], 21.6%; in assay [6] it was 36.5%.
Consider `COC(=O)c1ccc(-c2nc(C#N)c(N)o2)cc1`, for which the growth inhibition in assay [1] was 5.9%; in assay [2], 19.1%; in assay [3], -11.1%; in assay [4], -1.45%; in assay [5], -14.8%; in assay [6] it was -43%.
Take `CC1=C(C(=O)CC(=O)C(=O)Nc2cccc(C)c2C)Sc2ccccc2N1`: the growth inhibition in assay [1] is -24.6%; in assay [2], -43.1%; in assay [3], -12.8%; in assay [4], -1.9%; in assay [5], -13.8%; in assay [6], -12.5%.
As to `OCCN(CCO)c1ncnc2c1ncn2Cc1ccccc1`, the growth inhibition in assay [1] is -7.15%; in assay [2], -7.5%; in assay [3], -7.05%; in assay [4], -42.2%; in assay [5], 8.15%; in assay [6] it was -20.2%.
`Nc1cccc(C(=O)Nc2ccc3c(O)cc(S(=O)(=O)O)cc3c2)c1`: the growth inhibition in assay [1] was 15.2%; in assay [2], -3.1%; in assay [3] it was 11.9%; in assay [4], -30.4%; in assay [5], -12.4%; in assay [6], 7.05%.
As for `C1=Cc2nc1c(-c1ccncc1)c1ccc([n-]1)c(-c1ccncc1)c1nc(c(-c3ccncc3)c3ccc([n-]3)c2-c2ccncc2)C=C1.[Zn+2]`, the growth inhibition in assay [1] is -20.6%; in assay [2], -9.45%; in assay [3] it was -8.95%; in assay [4] it was 15.7%; in assay [5] it was 18.9%; in assay [6], -3.65%.
`Cc1ccccc1N1CCN(CC(O)Cc2ccccc2)CC1` (configuration not stated): the growth inhibition was 19.6% in assay [1]; 10% in assay [2]; 12.1% in assay [3]; -6.85% in assay [4]; 15.1% in assay [5]; 21.1% in assay [6].
In the case of `Nc1ccc(S(=O)(=O)N(CCO)CCO)cc1`, the growth inhibition in assay [1] was -2.65%; in assay [2], -28.2%; in assay [3], -20.9%; in assay [4] it was -6.95%; in assay [5], -18.8%; in assay [6], -12.3%.
As to `COC(=O)C(=O)C1CCc2c(ccc3c2CCCC3)C1` (configuration not stated), the growth inhibition is 0.8% in assay [1]; 17.4% in assay [2]; 22.9% in assay [3]; -8.8% in assay [4]; 8.2% in assay [5]; 10.2% in assay [6].
In the case of `C1COC2OCCOC2O1` (configuration not stated), the growth inhibition in assay [1] was 5.2%; in assay [2], -2.05%; in assay [3], 4.6%; in assay [4], -2.55%; in assay [5] it was 1.4%; in assay [6] it was 0.7%.
On to `O=C(Nc1ccccc1)c1cc2cc(N=Nc3ccc(Br)cc3)ccc2oc1=O`, for which the growth inhibition in assay [1] is 4.2%; in assay [2], -4.7%; in assay [3], -0.4%; in assay [4], 16.1%; in assay [5], -17.1%; in assay [6], -13.1%.
With `CC(=O)Nc1ccccc1O`, the growth inhibition in assay [1] was -4.75%; in assay [2] it was -15.2%; in assay [3], -0.85%; in assay [4], -18.3%; in assay [5], 0.35%; in assay [6], 14.2%.
In the case of `O=C(O)C(CCl)c1ccccc1` (configuration not stated), the growth inhibition in assay [1] was 7.05%; in assay [2] it was -3.1%; in assay [3], 0.4%; in assay [4] it was -17.1%; in assay [5] it was 9.85%; in assay [6] it was 2.25%.
With `COc1ccc2c(c1)N(S(=O)(=O)c1ccc(C)cc1)C[C@@H]1c3cc(O)c(OCc4ccccc4)cc3O[C@H]21`, the growth inhibition in assay [1] is -8.95%; in assay [2], 7.9%; in assay [3] it was -7.8%; in assay [4], -6.8%; in assay [5] it was 2.4%; in assay [6] it was 15.6%.
In the case of `Cc1c2ccccc2nc(CS(=O)c2ccccc2)[n+]1[O-]` (configuration not stated), the growth inhibition in assay [1] was -8.8%; in assay [2] it was 21.9%; in assay [3], 20.1%; in assay [4] it was -36.4%; in assay [5], 16.8%; in assay [6], 20.2%.
Turning to `CCCCN1CCNC1=S`, the growth inhibition in assay [1] is -0.85%; in assay [2], -13.2%; in assay [3], 4.25%; in assay [4] it was -10.6%; in assay [5] it was -28.4%; in assay [6], 9.35%.
Turning to `COC1=C(N)C(=O)c2ccc(-c3ccccn3)nc2C1=O`, the growth inhibition in assay [1] is 89.7% (active); in assay [2], 92.3% (active); in assay [3], 86.8% (active); in assay [4] it was 89.8% (active); in assay [5] it was 81.8% (active); in assay [6], 92.9% (active).
For the compound `CC(C)c1ccc(C(C)C)c(Cl)c1`, the growth inhibition in assay [1] is 43.7%; in assay [2], 13.9%; in assay [3], 16.4%; in assay [4] it was 7.95%; in assay [5], -12.6%; in assay [6], 12.5%.
Regarding `O=C1c2cc(Cl)ccc2OCC1Cl` (configuration not stated), the growth inhibition in assay [1] was 37.5%; in assay [2], 22.2%; in assay [3], 14.6%; in assay [4] it was -25.6%; in assay [5] it was 18.7%; in assay [6] it was 7.4%.
Consider `O=C(Nc1ccc(F)cc1)Nc1ccc(F)cc1`, for which the growth inhibition in assay [1] was 3.4%; in assay [2] it was -10.9%; in assay [3] it was -3.25%; in assay [4], -43.7%; in assay [5], -32.9%; in assay [6], -16.6%.
For `CCOC(CN(CC)CC)OCC`, the growth inhibition in assay [1] was -6.75%; in assay [2] it was -27.6%; in assay [3] it was -5.15%; in assay [4], 7.2%; in assay [5] it was -21.8%; in assay [6], 2.15%.
Consider `CC(C)(C)N(OC(=O)c1ccc(C#N)cc1)c1ccccc1`, for which the growth inhibition in assay [1] was 15.4%; in assay [2], 11.6%; in assay [3], 3.55%; in assay [4], 7.75%; in assay [5], 4.2%; in assay [6] it was 3.35%.
`COc1ccc(NC(=O)CSc2nc(C)nc3c2sc(=S)n3-c2ccccc2)cc1`: the growth inhibition in assay [1] was -16.7%; in assay [2], -4.85%; in assay [3] it was 2.95%; in assay [4], 2.65%; in assay [5] it was -3.5%; in assay [6], 4.45%.
As to `NC(=O)n1ccc(CC(O)(C(F)(F)F)C(F)(F)F)n1`, the growth inhibition in assay [1] is -13.2%; in assay [2], 44%; in assay [3], -2.55%; in assay [4], 55.1%; in assay [5], 2.35%; in assay [6] it was 22.4%.
Take `N#Cc1nc(C2CCC2)oc1N`: the growth inhibition is 2.3% in assay [1]; 5.85% in assay [2]; -15.3% in assay [3]; 18.6% in assay [4]; 1.55% in assay [5]; -41.5% in assay [6].
On to `Fc1ccc(Oc2nc3ccccc3nc2-c2ccccc2)cc1`, for which the growth inhibition in assay [1] was -3.35%; in assay [2], 4.5%; in assay [3] it was -2.15%; in assay [4] it was 5.55%; in assay [5] it was -9.4%; in assay [6], 25.7%.
For the compound `CN(CCO)c1cnn(CCO)c(=O)c1Cl`, the growth inhibition is -14.9% in assay [1]; -8.25% in assay [2]; -17.6% in assay [3]; -6.15% in assay [4]; 8.2% in assay [5]; -7.45% in assay [6].

The record behind these values is PubChem BioAssay (NCI).
